Among the data in PubChem BioAssay are composite z-score, z-score and composite Z-score values, retold here.

In assay [1] the test system is Human papillomavirus type 1a protein E7 (residues 44-93). The assay is described as follows: small molecules binding HPV E7 44-93 – biochemical, small-molecule microarray, residues 44-93, 635 nm fluorescence, primary screen (AID 1108).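 Also: E7 fragment applied at 1 µg/mL in TBST for 1 h at 4 C; score combines spot fluorescence with its signal to noise ratio.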 As to conditions: fluorescence 635 nm, higher = more signal.
The nature of assay [2]: hepatitis C replication reporter changes, two-sided – Huh7 cells, luciferase reporter, HCV replication inhibitor project, primary screen (AID 1109).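 Also: huh7 hepatoma cells harbouring a luciferase neomycin HCV replicon reporter; luciferase luminescence as measure of HCV replicon replication; test concentration not given here.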 As to conditions: Huh7 HCV replicon luciferase reporter, 48 h; higher = more signal.
The target of assay [3] is Left-right determination factor 2 (Homo sapiens) (UniProt O00292). As to the kind of experiment: small molecules binding LEFTY2 protein – biochemical, small-molecule microarray, 635 nm fluorescence scan, primary screen (AID 1110). Particulars: higher = more signal.
Left-right determination factor 2 (Homo sapiens), sequence (O00292 whole entry, looked up): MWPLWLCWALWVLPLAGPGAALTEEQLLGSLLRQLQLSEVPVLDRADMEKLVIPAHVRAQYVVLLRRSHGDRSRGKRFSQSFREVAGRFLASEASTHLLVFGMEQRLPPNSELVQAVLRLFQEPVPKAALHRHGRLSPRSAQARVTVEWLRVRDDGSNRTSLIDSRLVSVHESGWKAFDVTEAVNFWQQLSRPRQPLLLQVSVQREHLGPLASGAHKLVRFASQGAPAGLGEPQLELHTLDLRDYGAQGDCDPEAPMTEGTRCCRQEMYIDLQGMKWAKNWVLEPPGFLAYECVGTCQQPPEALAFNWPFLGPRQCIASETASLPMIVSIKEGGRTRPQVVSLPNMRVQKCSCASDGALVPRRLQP
Assay [4] addresses Calmodulin-1 (Homo sapiens) (UniProt P0DP23). As to the kind of experiment: small molecules binding calmodulin-1 with EGTA – biochemical, small-molecule microarray, Cy5-labelled CALM1, profiling panel (AID 1111).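 Also: labelled calmodulin applied in Tris saline Tween buffer holding calcium plus EGTA and DTT.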 As to conditions: Cy5-CALM1 binding fluorescence, higher = more signal.
For assay [5] the target is unchanged. As to the kind of experiment: small molecules binding Ca-loaded calmodulin-1 – biochemical, small-molecule microarray, Cy5-labelled CALM1, plus calcium, artefact control for SMM control-protein annotation, profiling panel (AID 1112).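 Also: score merges spot fluorescence with signal to noise from triplicate slides.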 Particulars: Cy5-CALM1 binding fluorescence, higher = more signal.
The nature of assay [6]: probe aWnt5a binding to arrayed compounds – biochemical, biotinylated probe, 635/667 nm fluorescence, primary screen (AID 1113).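 Also: score merges 667 nm fluorescence intensity with signal-to-noise per printed feature.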 As to conditions: small-molecule microarray, higher = more signal.
Assay [7] in a line: probe aShh binding to arrayed compounds – biochemical, biotinylated probe, 635/667 nm fluorescence, primary screen (AID 1114).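 Also: probe is biotin-labelled aShh protein from a stem cell growth factor screen; measures binding of labelled protein to compounds printed on the slide; score merges feature fluorescence at 667 nm with signal-to-noise.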 Particulars: small-molecule microarray, higher = more signal.
The nature of assay [8]: probe aNog binding to arrayed compounds – biochemical, biotinylated probe, 635/667 nm fluorescence, primary screen (AID 1115).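 Also: probe is biotinylated aNog protein used at 0.15 µg/mL for 1 h at 4 C; z-score combines 667 nm fluorescence of each spot with its signal to noise.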 As to conditions: small-molecule microarray, higher = more signal.
Assay [9] deals with Torsin-1A-interacting protein 1 (Homo sapiens) (UniProt Q5JTV8). The assay is described as follows: compound microarray binding of lysate hLAP1 – cell lysate, small-molecule microarray, COS7 lysate, 635/667 nm fluorescence, primary screen (AID 1116). Particulars: 635 nm fluorescence, higher = more signal.
Torsin-1A-interacting protein 1 (Homo sapiens), sequence (Q5JTV8 whole entry, looked up): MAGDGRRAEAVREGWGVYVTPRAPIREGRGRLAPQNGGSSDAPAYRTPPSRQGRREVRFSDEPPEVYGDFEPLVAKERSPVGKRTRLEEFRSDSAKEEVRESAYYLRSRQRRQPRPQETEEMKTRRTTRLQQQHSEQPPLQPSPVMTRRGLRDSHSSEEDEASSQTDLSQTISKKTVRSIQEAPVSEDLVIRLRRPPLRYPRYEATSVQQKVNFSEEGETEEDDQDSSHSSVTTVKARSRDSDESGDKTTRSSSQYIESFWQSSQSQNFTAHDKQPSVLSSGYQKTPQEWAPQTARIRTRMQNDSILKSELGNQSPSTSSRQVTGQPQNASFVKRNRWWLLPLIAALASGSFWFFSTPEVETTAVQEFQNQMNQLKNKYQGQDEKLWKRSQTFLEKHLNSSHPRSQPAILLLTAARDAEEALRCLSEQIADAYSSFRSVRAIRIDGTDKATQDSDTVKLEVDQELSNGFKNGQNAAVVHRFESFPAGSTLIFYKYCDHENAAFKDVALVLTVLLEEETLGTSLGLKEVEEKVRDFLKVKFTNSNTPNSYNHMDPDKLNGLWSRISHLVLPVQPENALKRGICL
Assay [10] concerns the target Alpha-bungarotoxin (Bungarus multicinctus) (UniProt P60615). The assay is described as follows: compounds binding labelled alpha-BTX control protein – biochemical, small-molecule microarray, Alexa647 label, 635/667 nm fluorescence, artefact control for SMM control protein annotation, profiling panel (AID 1117). As to conditions: alpha-BTX-A647 binding fluorescence, higher = more signal.

For assay [11], the target named is Albumin (Bos taurus) (UniProt P02769). The assay is described as follows: compounds binding labelled BSA control protein – biochemical, small-molecule microarray, Alexa647 label, 635/667 nm fluorescence, artefact control for SMM control protein annotation, profiling panel (AID 1118).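 Also: score merges 667 nm emission intensity and signal-to-noise per printed compound spot.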 Particulars: BSA-A647 binding, fluorescence 635 nm, higher = more signal.
Albumin (Bos taurus), sequence (P02769 whole entry, looked up): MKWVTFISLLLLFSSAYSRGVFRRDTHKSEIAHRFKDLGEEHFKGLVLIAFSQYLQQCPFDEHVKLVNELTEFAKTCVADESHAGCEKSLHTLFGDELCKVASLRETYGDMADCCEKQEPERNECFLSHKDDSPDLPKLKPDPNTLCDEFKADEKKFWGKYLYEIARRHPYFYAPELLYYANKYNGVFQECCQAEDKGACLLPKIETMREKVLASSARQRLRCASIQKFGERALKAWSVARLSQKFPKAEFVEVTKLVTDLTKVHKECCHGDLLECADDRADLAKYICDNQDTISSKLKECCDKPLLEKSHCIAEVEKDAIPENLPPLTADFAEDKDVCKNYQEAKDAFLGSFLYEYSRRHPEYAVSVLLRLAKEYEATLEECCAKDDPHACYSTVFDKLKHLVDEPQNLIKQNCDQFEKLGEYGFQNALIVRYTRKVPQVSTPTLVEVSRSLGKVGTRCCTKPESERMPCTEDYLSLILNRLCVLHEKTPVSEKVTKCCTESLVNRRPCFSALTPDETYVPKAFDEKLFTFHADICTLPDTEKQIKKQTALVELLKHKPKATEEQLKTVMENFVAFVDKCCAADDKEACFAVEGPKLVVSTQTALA
A short description of assay [12]: probe aXIP binding to arrayed compounds – biochemical, NeuroSMM set, 635/667 nm fluorescence, primary screen (AID 1119).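 Also: probe is the protein aXip251-270 applied at 1 µg/mL to compound-printed slides; binding of probe to printed compounds measured as 667 nm fluorescence plus signal to noise.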 As to conditions: small-molecule microarray, higher = more signal, called active from +8 up or from −8 down.
The nature of assay [13]: probe aNOTCH3 binding on compound microarray – biochemical, small-molecule microarray, 635/667 nm fluorescence, primary screen (AID 1120).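 Also: probe is a biotin-tagged antibody raised against NOTCH3 rather than NOTCH3 protein; score merges spot fluorescence near 667 nm with spot signal to noise.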 Particulars: higher = more signal.
Assay [14] is described as follows: probe aNOTCH2 binding on compound microarray – biochemical, small-molecule microarray, 635/667 nm fluorescence, primary screen (AID 1121).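 Also: score merges feature fluorescence read at 667 nm with its signal to noise.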 As to conditions: higher = more signal.
Assay [15] deals with Carbonic anhydrase 2 (Homo sapiens) (UniProt P00918). As to the kind of experiment: compounds binding carbonic anhydrase 2 – biochemical, small-molecule microarray, Alexa647-labelled CAII, profiling panel (AID 1122). As to conditions: CAII-A647 binding fluorescence, higher = more signal.
Assay [16] can be described thus: COS7 lysate on small-molecule microarray, probe aHis, 635 nm (AID 1123).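 Also: z-score combines 667nm fluorescence intensity with signal-to-noise per printed compound spot.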 Particulars: COS7 cell lysate, fluorescence, higher = more signal.
Assay [17] in a line: probe aLAP1 signal on lysate-treated microarray – cell lysate, small-molecule microarray, COS7 lysate, primary screen (AID 1124).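 Also: lysate comes from COS7 cells expressing LAP1 and is applied at 0.3 µg/mL; score merges spot fluorescence near 667 nm with signal-to-noise over triplicate slides.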 As to conditions: probe aLAP1, fluorescence, higher = more signal.
For assay [18], the system named is Sam68 (KHDRBS1). As to the kind of experiment: compounds binding KHDRBS1 protein – biochemical, small-molecule microarray, 635 nm fluorescence, primary screen (AID 1125).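 Also: score merges 667 nm channel intensity with signal to noise over triplicate slides.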 As to conditions: higher = more signal.
Assay [19] has as its system Chordin-like protein 2 (CHRDL2). The assay is described as follows: compounds binding chordin-like 2 – biochemical, small-molecule microarray, 635 nm fluorescence, primary screen (AID 1126).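 Also: printed compound slides probed with Chrdl2 protein at 4 µg/mL for 1 h at 4 C; score merges 667 nm emission intensity with signal to noise over three replicate slides.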 Particulars: fluorescence 635 nm, higher = more signal.
Assay [20] concerns the target Concanavalin-A (Canavalia ensiformis) (UniProt P02866). As to the kind of experiment: compounds binding concanavalin A lectin – biochemical, small-molecule microarray, Alexa647 label, 635 nm, artefact control for SMM control protein annotation, primary screen (AID 1127).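 Also: z combines 667 nm emission intensity with signal-to-noise across three replicate slides.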 As to conditions: ConA-A647 binding fluorescence, higher = more signal.

Activity calls are given as the source filed them.

Alpha-bungarotoxin (Bungarus multicinctus), sequence (P60615 whole entry, looked up): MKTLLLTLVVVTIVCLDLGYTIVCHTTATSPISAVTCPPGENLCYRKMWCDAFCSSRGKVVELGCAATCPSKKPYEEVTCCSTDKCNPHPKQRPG
Concanavalin-A (Canavalia ensiformis), sequence (P02866 whole entry, looked up): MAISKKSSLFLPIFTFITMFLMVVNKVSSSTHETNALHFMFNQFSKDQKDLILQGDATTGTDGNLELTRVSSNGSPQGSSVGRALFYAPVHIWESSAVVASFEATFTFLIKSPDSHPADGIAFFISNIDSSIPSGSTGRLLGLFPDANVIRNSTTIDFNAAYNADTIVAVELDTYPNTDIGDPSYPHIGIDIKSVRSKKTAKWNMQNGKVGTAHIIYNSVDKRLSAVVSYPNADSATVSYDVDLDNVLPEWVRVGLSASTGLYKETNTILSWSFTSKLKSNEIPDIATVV

Regarding `O=C1c2ccccc2[C@@]2(Cc3ccccc3N(Cc3ccccc3)C2=O)[C@H](c2ccc(CO)cc2)N1C1CCCCC1`, the composite z-score in [1] was 0.438; in assay [3] it was 0.186; in [4], 0.0329; in assay [5], -0.105; in assay [6], -0.202; in [7], 0.0062. Besides, the composite z-score in assay [8] was -0.444; in assay [9], -0.345; in assay [10], 0.0868; in assay [11] it was -0.841; in [13], -0.141; in [14], -0.14. Also, the composite z-score stood at 0.416 in assay [15]; 1.03 in assay [16]; 0.432 in [17]; 0.689 in assay [18]; 0.685 in assay [19]; 1.01 in [20]. Besides, the z-score in [2] is -0.717. Also, the composite Z-score in assay [12] was 0.0066 (inactive).

Take `C=CCNC(=O)[C@@H]1[C@H]2C(=O)O[C@H](c3ccccc3)[C@H](c3ccccc3)N2[C@H](c2ccc(OCCO)cc2)[C@@]12C(=O)Nc1ccccc12`: the composite z-score was 1.39 in assay [1]; 0.302 in assay [3]; 0.705 in assay [4]; -0.495 in [5]; -0.0179 in [6]; 0.0469 in [7]. For the same compound, the composite z-score in assay [8] was -0.543; in [9] it was 1.55; in assay [10], 1.05; in assay [11], 0.507; in assay [13] it was 0.0773; in [14] it was -0.157. The composite z-score in assay [15] is 0.692; in assay [16], 1.91; in [17], 0.262; in assay [18], 1.29; in [19], 0.228; in assay [20], 1.11. In assay [2], this compound registered a z-score of -1.72. The composite Z-score in assay [12] was -0.551 (inactive).

For `COc1ccc(C(O)C2C=CC3C(=O)N(C)C(=O)C3N2Nc2ccccc2)cc1OCc1ccccc1` (stereo not given), the composite z-score in [1] was 1.43; in assay [3], 0.195; in [4], 1.52; in [5] it was 0.519; in [6], -0.0529; in assay [7], -0.221. In addition, the composite z-score in [8] was 0.289; in [9], 1.25; in [10], 1.79; in assay [11] it was 0.878; in assay [13], -0.0714; in [14], -0.0128. In addition, the composite z-score is 0.754 in assay [15]; 1.67 in assay [16]; -0.142 in [17]; 1.28 in assay [18]; -0.0441 in assay [19]; 0.949 in assay [20]. The compound further displayed a z-score in [2] of -0.685. In addition, the composite Z-score in [12] was 0.0582 (inactive).

As to `C=CC[C@@H](OC(=O)Nc1ccc(OC)cc1)c1ccc(O)c2ccccc12`, the composite z-score is 0.94 in [1]; 1.07 in assay [3]; 0.0871 in assay [4]; -0.738 in assay [5]; -0.0006 in [6]; -0.154 in assay [7]. Besides, the composite z-score in assay [8] was -0.139; in assay [9] it was 0.3; in assay [10], 0.824; in assay [11], 0.32; in assay [13], 0.278; in assay [14], -0.133. For the same compound, the composite z-score in assay [15] was 0.349; in [16] it was 1.53; in assay [17], -0.09; in assay [18] it was 1.3; in assay [19], 1.34; in [20], 0.913. The same compound returned a z-score in assay [2] of -3.47. In addition, the composite Z-score in assay [12] is 0.786 (inactive).

`CCOC(=O)C[C@H]1[C@H](OC(=O)c2ccc(-c3ccccc3)cc2)[C@@H](NC(=O)Cc2ccc(OC)cc2)c2cc(OCCCO)ccc2N1C(=O)c1ccc2ccccc2n1`: the composite z-score in [1] was 1.13; in assay [3], 0.0394; in [4], 0.882; in [5] it was -0.0431; in assay [6] it was 0.0068; in assay [7] it was -0.282. Besides, the composite z-score in [8] was -0.201; in assay [9], -0.0103; in assay [10] it was 0.0263; in [11] it was 0.647; in assay [13] it was 0.0408; in assay [14], -0.0288. Moreover, the composite z-score in assay [15] was 0.19; in assay [16], 1.24; in assay [17], 0.561; in [18] it was 0.891; in assay [19], -0.62; in assay [20] it was 0.762. Further, in assay [2], the z-score was -1.92. For the same compound, the composite Z-score in assay [12] was -1.15 (inactive).
